From PubChem BioAssay AID602162 (NMMLSC, 2011)
Out of some 360,000 compounds screened, about 690 (0.19%) were called active.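 The calls were made as follows: active = fluorescence ratio to DMSO below 75%, the collection mean minus 3 SD; inconclusive = too few cells collected in the well; inactive = the rest.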 This excerpt belongs to a sample that is enriched for actives.

What follows are compounds tested against ATP-binding cassette sub-family B member 6 (Homo sapiens) (UniProt Q9NP58) (assay: blockers of ABCB6-driven porphyrin uptake – K562-ABCB6 cells, flow cytometry, MLPCN library, primary screen (AID 602162;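 also: signal is porphyrin accumulated inside mitochondria; 100% equals median channel fluorescence of DMSO control wells; lower ratio means ABCB6 inhibition with less porphyrin fluorescence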)). Settings: K562-ABCB6 porphyrin accumulation, 1 h, at 10 µM, hits give low values.
Chain of ATP-binding cassette sub-family B member 6 (Homo sapiens) (Q9NP58 whole entry, looked up): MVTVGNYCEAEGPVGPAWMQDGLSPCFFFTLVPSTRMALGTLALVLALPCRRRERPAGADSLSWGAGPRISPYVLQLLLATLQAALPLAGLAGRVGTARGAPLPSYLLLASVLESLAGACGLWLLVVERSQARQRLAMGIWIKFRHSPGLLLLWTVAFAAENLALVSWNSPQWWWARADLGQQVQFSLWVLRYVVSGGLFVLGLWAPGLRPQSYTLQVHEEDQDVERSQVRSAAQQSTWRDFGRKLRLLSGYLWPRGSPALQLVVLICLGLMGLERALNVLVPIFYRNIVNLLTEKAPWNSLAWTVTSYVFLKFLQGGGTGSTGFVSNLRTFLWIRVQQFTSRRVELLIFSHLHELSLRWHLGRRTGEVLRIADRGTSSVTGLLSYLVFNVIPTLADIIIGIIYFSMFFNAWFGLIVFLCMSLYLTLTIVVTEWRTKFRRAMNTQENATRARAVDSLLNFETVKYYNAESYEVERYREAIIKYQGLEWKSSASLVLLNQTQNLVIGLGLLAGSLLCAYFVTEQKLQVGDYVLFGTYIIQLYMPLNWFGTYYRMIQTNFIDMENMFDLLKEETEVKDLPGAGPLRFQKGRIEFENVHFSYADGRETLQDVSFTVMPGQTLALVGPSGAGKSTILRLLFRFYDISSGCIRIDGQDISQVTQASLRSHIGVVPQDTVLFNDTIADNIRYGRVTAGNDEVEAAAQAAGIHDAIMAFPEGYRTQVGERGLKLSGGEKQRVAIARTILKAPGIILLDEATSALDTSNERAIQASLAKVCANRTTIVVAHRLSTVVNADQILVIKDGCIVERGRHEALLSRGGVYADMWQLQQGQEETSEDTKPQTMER
With `Cc1cc(C(=O)CSc2nc(N)cc(=O)[nH]2)c(C)n1CCc1ccc(Cl)cc1` the fluorescence ratio to DMSO was 95% (inactive).
In the case of `O=C(CSc1nnc(Nc2ccccc2F)s1)NC1CCCC1`, the fluorescence ratio to DMSO is reported as 101% (inactive).
With `Cc1ccc(C(=O)Nc2ccccc2-c2ccccc2)cc1S(=O)(=O)Nc1ccccc1` the fluorescence ratio to DMSO was 99% (inactive).
In the case of `COc1ccc(CCNS(=O)(=O)c2ccc(F)cc2)cc1OC`, the fluorescence ratio to DMSO is reported as 62% (active).
`Cc1cccc(NS(=O)(=O)c2ccc(C)c(C(=O)NCc3cccnc3)c2)c1` was tested, and the fluorescence ratio to DMSO was 98% (inactive).
In the case of `CCOc1cc2[nH]c(=S)n(Cc3ccc(C(=O)NCCOC)cc3)c(=O)c2cc1OCC`, the fluorescence ratio to DMSO is reported as 98% (inactive).
With `CS(=O)(=O)N(CC(=O)N1CCN(c2ccc(F)cc2)CC1)C1CCCCC1` the fluorescence ratio to DMSO was 94% (inactive).
In the case of `COc1ccc(CCNC(=O)CN(c2ccccc2)S(C)(=O)=O)cc1OC`, the fluorescence ratio to DMSO is reported as 95% (inactive).
In the case of `CCCCN(C(=O)CSCC(=O)Nc1ccc(OC)cc1)c1c(N)n(CCC)c(=O)[nH]c1=O`, the fluorescence ratio to DMSO is reported as 99% (inactive).
For `CCC(c1nnnn1-c1ccc2c(c1)OCCO2)N1CCN(c2ccc(C(F)(F)F)cn2)CC1` (stereo not drawn), the fluorescence ratio to DMSO was 99% (inactive).
In the case of `O=C(CS(=O)(=O)Cc1ccccc1)Nc1cccnc1`, the fluorescence ratio to DMSO is reported as 93% (inactive).
With `COC(=O)c1ccc(C2NC(=O)NC(C)=C2C(=O)N(C)C)cc1` (stereo not drawn) the fluorescence ratio to DMSO was 117% (inactive).
In the case of `Cc1ccc(SCC(=O)Nc2nncs2)cc1`, the fluorescence ratio to DMSO is reported as 99% (inactive).
In the case of `C=Cn1cc[n+](CC(=O)c2ccc(OC)c(OC)c2)c1`, the fluorescence ratio to DMSO is reported as 97% (inactive).
`CCOc1ccc(CCNC(=O)CN2C(=O)NC3(CCc4ccccc43)C2=O)cc1OCC` (stereo not drawn) was tested, and the fluorescence ratio to DMSO was 103% (inactive).
With `CCS(=O)(=O)N1CCC(N2CCN(c3ccccc3)CC2)CC1` the fluorescence ratio to DMSO was 70% (active).
`O=C(OCC(=O)N1CCCCC1)c1ccc(OC(F)(F)F)cc1` was tested, and the fluorescence ratio to DMSO was 95% (inactive).
For `O=C1CCCC2=C1C(c1cccs1)CC(=O)N2c1ccc(F)cc1` (stereo not drawn), the fluorescence ratio to DMSO was 95% (inactive).
For `CC12CCCCC1=CC(=O)CC2` (stereo not drawn), the fluorescence ratio to DMSO was 101% (inactive).
For `Cc1ccc(SCC(=O)Nc2ncc(C)s2)cc1`, the fluorescence ratio to DMSO was 71% (active).
For `Cc1cccc(NC(=O)c2ccc(OCC(=O)NCc3ccccc3)cc2)c1C`, the fluorescence ratio to DMSO was 97% (inactive).
With `CC1CCCC(NC(=O)c2cc(-c3ccncc3)nc3ccccc23)C1C` (stereo not drawn) the fluorescence ratio to DMSO was 96% (inactive).
`COc1ccc(-c2cnc(SCCNC(=O)c3ccc4c(c3)OCO4)[nH]2)cc1` was tested, and the fluorescence ratio to DMSO was 98% (inactive).
In the case of `C=CCc1cccc(/C=N/NC(=O)COc2ccc(-n3cnnn3)cc2)c1O`, the fluorescence ratio to DMSO is reported as 93% (inactive).
With `COC(=O)CNC(=O)c1cc(-c2ccncc2)nc2ccccc12` the fluorescence ratio to DMSO was 70% (active).
With `CC(=O)Nc1ccccc1C(=O)C(=O)Nc1ccc(F)cc1` the fluorescence ratio to DMSO was 104% (inactive).
In the case of `Cc1cc(Cl)ccc1OCCCC(=O)NCc1ccccn1`, the fluorescence ratio to DMSO is reported as 89% (inactive).
`CCc1ccccc1OCC(=O)Nc1ccc(C)c(S(=O)(=O)N2CCCCCC2)c1` was tested, and the fluorescence ratio to DMSO was 90% (inactive).
`CCCNS(=O)(=O)c1ccc2c(c1)CCCN2C(C)=O` was tested, and the fluorescence ratio to DMSO was 75% (inactive).
In the case of `CC1(C)O[C@@H]2[C@H](O1)[C@@H](COS(=O)(=O)O)O[C@H]2n1cnc2c(=O)[nH]cnc21`, the fluorescence ratio to DMSO is reported as 98% (inactive).
For `CN(Cc1ccccc1)C(=O)CCC1CCN(C(=O)c2ccco2)CC1`, the fluorescence ratio to DMSO was 90% (inactive).
`CCOC(=O)C1=C(C)NC2=C(C(=O)CC(C)(C)C2)C1c1ccsc1` (stereo not drawn) was tested, and the fluorescence ratio to DMSO was 100% (inactive).
In the case of `COc1cc2[nH]c(=S)n(Cc3ccc(F)cc3)c(=O)c2cc1OC`, the fluorescence ratio to DMSO is reported as 72% (active).
`O=C(c1ccc(Cl)cc1)c1cnc(Nc2ccccc2)s1` was tested, and the fluorescence ratio to DMSO was 70% (active).
For `CCn1c(COc2ccccc2)nnc1SCC(=O)Nc1ccc2c(c1)OCCO2`, the fluorescence ratio to DMSO was 73% (active).
For `O=C(COc1ccc(-n2cnnn2)cc1)Nc1ccccc1Cl`, the fluorescence ratio to DMSO was 73% (active).
In the case of `CC(=O)c1cccc(NC(=O)CN2C(=O)c3cccnc3Oc3ccc(Cl)cc32)c1`, the fluorescence ratio to DMSO is reported as 114% (inactive).
`O=C(CSc1nnc(C2CC2)n1Cc1ccccc1)Nc1cccnc1Cl` was tested, and the fluorescence ratio to DMSO was 85% (inactive).
In the case of `CC(=O)N1CCc2cc(S(=O)(=O)NC3CCCCC3)ccc21`, the fluorescence ratio to DMSO is reported as 97% (inactive).
In the case of `CCn1c(SCC(=O)Nc2ccc3c(c2)OCCO3)nnc1C(C)C`, the fluorescence ratio to DMSO is reported as 88% (inactive).
For `Cn1ncc2c(Nc3cccc4ccccc34)ncnc21`, the fluorescence ratio to DMSO was 85% (inactive).
`Cc1cc(C)c(C(=O)CSc2nc(C)cc(=O)[nH]2)c(C)c1` was tested, and the fluorescence ratio to DMSO was 101% (inactive).
For `COc1cccc(N(CC(=O)N2CCc3ccccc3C2)S(C)(=O)=O)c1`, the fluorescence ratio to DMSO was 73% (active).
In the case of `COc1ccc(CN2C(=O)CC(Cc3ccc(C)cc3)C2=O)cc1OC` (stereo not drawn), the fluorescence ratio to DMSO is reported as 97% (inactive).
For `Cc1cnc(C(=O)OCc2c(C)cc(C(C)(C)C)cc2C)cn1`, the fluorescence ratio to DMSO was 104% (inactive).
`O=C(NCc1cccs1)C(=O)NCC1OCCCN1S(=O)(=O)c1ccc(F)cc1` (stereo not drawn) was tested, and the fluorescence ratio to DMSO was 103% (inactive).
With `Cc1ccc(S(=O)(=O)N(CC(=O)N2CCc3ccccc3C2)c2cccc(Cl)c2)cc1` the fluorescence ratio to DMSO was 90% (inactive).
`CS(=O)(=O)N1CCC(C(=O)N2CCN(c3ccccc3)CC2)CC1` was tested, and the fluorescence ratio to DMSO was 108% (inactive).
With `COC(=O)Cc1nc2c(N)nc(N)nc2[nH]c1=O` the fluorescence ratio to DMSO was 97% (inactive).
With `Cc1ncn2cc(-c3ccc(Cl)cc3Cl)[nH]c(=O)c12` the fluorescence ratio to DMSO was 96% (inactive).
For `CCN(CC(=O)Nc1ccc(NC(C)=O)cc1)C(=O)C1CC(=O)N(c2ccc3c(c2)OCCO3)C1` (stereo not drawn), the fluorescence ratio to DMSO was 91% (inactive).
In the case of `CCOC(=O)c1cc(-c2sc(NC(=O)c3ccccc3)nc2C)n(-c2ccc(Br)cc2)n1`, the fluorescence ratio to DMSO is reported as 90% (inactive).
In the case of `COCCNc1cc(-c2ccccc2)nc2cc(-c3cccc(F)c3)nn12`, the fluorescence ratio to DMSO is reported as 97% (inactive).
For `Cc1cccc(N2CCN(C(=O)CCS(=O)(=O)c3ccc4c(c3)NC(=O)C(C)S4)CC2)c1C` (stereo not drawn), the fluorescence ratio to DMSO was 74% (active).
With `Cc1ccc(SCCC(=O)NCc2ccccn2)cc1` the fluorescence ratio to DMSO was 98% (inactive).
`C=C1CCN([C@H](C(=O)NCc2cc(OC)c(OC)c(OC)c2)C(C)C)S(=O)(=O)c2ccccc21` was tested, and the fluorescence ratio to DMSO was 97% (inactive).
`COc1ccc(CCNc2nc(C)cc(C)n2)cc1OC` was tested, and the fluorescence ratio to DMSO was 95% (inactive).
With `C=CCn1c(SCC(=O)NC(=O)Cc2ccccc2)nc2ccccc2c1=O` the fluorescence ratio to DMSO was 99% (inactive).
In the case of `CC(C)[C@H](NC(=O)Nc1ccc(S(N)(=O)=O)cc1)C(=O)O`, the fluorescence ratio to DMSO is reported as 107% (inactive).
For `Cc1cnc(NC(=O)Cn2cnc3c2c(=O)n(C)c(=O)n3C)s1`, the fluorescence ratio to DMSO was 101% (inactive).
With `Cn1ccnc1SCC(=O)Nc1ccc2c(c1)OCCO2` the fluorescence ratio to DMSO was 101% (inactive).
For `Cc1cccc(NC(=O)c2nc(S(=O)(=O)Cc3ccccc3)ncc2Cl)c1`, the fluorescence ratio to DMSO was 59% (active).
For `CN(C(=O)c1ccccc1)c1nccnc1C#N`, the fluorescence ratio to DMSO was 98% (inactive).
In the case of `CCn1ccnc1CNC(=O)CC1C(=O)NCCN1Cc1ccc(F)cc1Cl` (stereo not drawn), the fluorescence ratio to DMSO is reported as 92% (inactive).
With `COc1ccc(CC(=O)NCc2nnc(SCC(=O)Nc3ncc(C)s3)n2C)cc1` the fluorescence ratio to DMSO was 103% (inactive).
For `Nc1nc(SCc2cccc(Br)c2)n[nH]1`, the fluorescence ratio to DMSO was 98% (inactive).
`CC(Oc1ccccc1)C(=O)NN1Cc2ccccc2C1=N` (stereo not drawn) was tested, and the fluorescence ratio to DMSO was 99% (inactive).
With `CCCOc1cccc(C(=O)Nc2ccccc2C(=O)N2CCN(C)CC2)c1` the fluorescence ratio to DMSO was 99% (inactive).
With `COc1ccc(C(=O)NC2CC2)cc1OC1CCN(C/C=C/c2ccccc2)CC1` the fluorescence ratio to DMSO was 95% (inactive).
In the case of `COCCNC(=O)C(OC(=O)c1cccs1)c1ccc(F)cc1` (stereo not drawn), the fluorescence ratio to DMSO is reported as 100% (inactive).
In the case of `CCOC(=O)C1CCCN(C(=O)COc2ccc(N(C)S(=O)(=O)c3ccc(C)cc3)cc2)C1` (stereo not drawn), the fluorescence ratio to DMSO is reported as 98% (inactive).
For `O=C(NC1CCCCC1)c1ccc2c(=O)n(CC3CCCO3)c(=O)[nH]c2c1` (stereo not drawn), the fluorescence ratio to DMSO was 97% (inactive).
With `CCOc1ccc(OCC(=O)OC(C)C(=O)NC2CCCCC2C)cc1` (stereo not drawn) the fluorescence ratio to DMSO was 99% (inactive).
For `CC(C)(C)C(=O)c1cnc(Nc2ccccc2)s1`, the fluorescence ratio to DMSO was 94% (inactive).
In the case of `COc1ccccc1CNC(=O)CSc1nc(=O)n(Cc2ccncc2)c2c1CCC2`, the fluorescence ratio to DMSO is reported as 100% (inactive).
With `CC1CCN(C(=O)CSc2nnc(-c3ccco3)n2N)CC1` the fluorescence ratio to DMSO was 95% (inactive).
For `C=CCn1c(CNS(=O)(=O)c2ccc(Br)cc2)nnc1SC`, the fluorescence ratio to DMSO was 96% (inactive).
With `COCCCNc1ccn2nc(-c3ccc(CC(C)C)cc3)cc2n1` the fluorescence ratio to DMSO was 100% (inactive).
For `O=C(c1cnn2ccccc12)N1CCc2ccccc21`, the fluorescence ratio to DMSO was 103% (inactive).
`CC(C)(C)C1CCC(C(=O)NCC(c2cccs2)N2CCOCC2)CC1` (stereo not drawn) was tested, and the fluorescence ratio to DMSO was 98% (inactive).
With `CCOc1ccc(CCNC(=O)COC(=O)c2ccc(C)c(S(=O)(=O)N3CCOCC3)c2)cc1OCC` the fluorescence ratio to DMSO was 101% (inactive).
`Cc1nn(-c2ccccc2)c2[nH]c(C(F)(F)F)cc(=O)c12` was tested, and the fluorescence ratio to DMSO was 87% (inactive).
For `CCOC(=O)c1ccc(-n2c(C)nc3c(cnn3-c3ccccc3C)c2=O)cc1`, the fluorescence ratio to DMSO was 100% (inactive).
For `Cc1ccc(CCNC(=O)c2ccc3nc4ccccc4c(=O)n3c2)cc1`, the fluorescence ratio to DMSO was 100% (inactive).
For `O=C(CSc1nncs1)NC1CCCc2ccccc21` (stereo not drawn), the fluorescence ratio to DMSO was 104% (inactive).
`Cc1ccc(CN(C(=O)c2sc3ccccc3c2Cl)C2CCS(=O)(=O)C2)cc1` (stereo not drawn) was tested, and the fluorescence ratio to DMSO was 95% (inactive).
In the case of `CN(CC(=O)Nc1cccc(F)c1)C(=O)C1CSC2(C)CCC(=O)N12` (stereo not drawn), the fluorescence ratio to DMSO is reported as 96% (inactive).
`O=C1CCCC2=C1C(c1cccs1)n1nc(SCc3ccccc3)nc1N2` (stereo not drawn) was tested, and the fluorescence ratio to DMSO was 55% (active).
`O=C(Nc1cc(=O)[nH]c2ncnn12)c1ccccc1Cl` was tested, and the fluorescence ratio to DMSO was 101% (inactive).
In the case of `COC(=O)c1ccc(CN2C(=O)C(Cc3ccccc3)ON=C2c2ncccc2C)o1` (stereo not drawn), the fluorescence ratio to DMSO is reported as 94% (inactive).
In the case of `CCOC(=O)N1CCN(C(=O)CN(C2CCCCC2)S(C)(=O)=O)CC1`, the fluorescence ratio to DMSO is reported as 73% (active).
In the case of `Cc1ccccc1OCC(=O)Nc1nnc(S(=O)(=O)N2CCCC2)s1`, the fluorescence ratio to DMSO is reported as 56% (active).
`CCCn1c(N)c(C(=O)CSc2nnc(-c3cccnc3)n2-c2ccc(C)cc2C)c(=O)[nH]c1=O` was tested, and the fluorescence ratio to DMSO was 101% (inactive).
